# Ins promoter up – MIN6 insulin promoter up-regulation | MIN6 insulin promoter-GFP reporter, high-content imaging; hits give high values | z-score at 5 µM | actives 0.3% (n = 190,000) | AID 1625;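 active means z-score above 3 at 5 µM with at least 500 cells counted in the well; inconclusive means wells under 500 cells, flagged as cytotoxic or low count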
# Insulin prom inh – TRM-6 insulin promoter activity inhibition | TRM-6 cells (human fetal islet line), insulin promoter-eGFP reporter, imaging; reporter expression induced with tamoxifen | inhibition, % at 2 µM | actives 0.9% (n = 130,000) | AID 1273;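 active means inhibition above the mean plus 3 SD, with well images judged a real hit on visual review, cut at about 60% in these data, passing the limit was not always enough; inconclusive means inhibition over the cutoff but images rejected on review; inactive means inhibition not above the cutoff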
# S1P4 ag – activates the human S1P4 receptor. actives 0.35% (n = 220,000). AID 1509. S1P4-expressing cell line, agonist reporter assay. O95977. activation, % at 4.98 µM; in the data active means activation above about 11%;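 further: 0% = DMSO vehicle and 100% = reference agonist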
# Target sequence (O95977 whole entry, looked up): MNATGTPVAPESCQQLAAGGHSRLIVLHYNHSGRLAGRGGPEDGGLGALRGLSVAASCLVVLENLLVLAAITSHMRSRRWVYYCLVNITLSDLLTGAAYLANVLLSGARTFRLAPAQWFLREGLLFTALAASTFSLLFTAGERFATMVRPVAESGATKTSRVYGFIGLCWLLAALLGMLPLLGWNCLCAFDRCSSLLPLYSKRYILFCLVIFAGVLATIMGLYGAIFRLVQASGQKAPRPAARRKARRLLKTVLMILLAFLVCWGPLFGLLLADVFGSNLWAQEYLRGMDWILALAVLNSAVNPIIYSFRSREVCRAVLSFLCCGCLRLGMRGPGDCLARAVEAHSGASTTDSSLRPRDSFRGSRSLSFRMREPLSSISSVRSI
# S1P3 antag – antagonists of human S1P3 receptor; actives 0.27% (n = 170,000); Q99500; inhibition, % at 4.98 µM; CHO S1P3 NFAT-BLA reporter, FRET fluorescence, antagonist mode;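 active means inhibition above the plate cutoff, the mean inhibition of test wells on that plate plus 3 SD, cut at about 28% in these data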;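 further: cells challenged with S1P at its EC80 of 0.8 µM; blue over green emission ratio from cleaved BLA substrate after 4 h stimulation; 0% = S1P-stimulated wells and 100% = unstimulated DMSO-only wells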
# S1P4 antag – antagonists of human S1P4 receptor | actives 0.26% (n = 220,000) | S1P4-expressing cells, antagonist mode, reporter read-out | O95977 | inhibition, % at 4.98 µM; in the data active means inhibition above about 29%;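 further: 0% = wells stimulated with agonist and 100% = vehicle wells without agonist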
# Hsp70 activator – transcriptional activators of Hsp70. HeLa Hsp70 promoter luciferase reporter, luminescence; scaled: vehicle 0, proteasome-inhibitor control 100%. activation, % at 10 µM. actives 0.04% (n = 200,000). AID 1203;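 active means activation above the mean across all tested compounds plus 3 SD, cutoff set per campaign, cut at about 5.5% in these data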;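 further: 100% = MG132 at 30 µM as the positive control and 0% = DMSO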
# The depositor's hits bear a star; i = inactive; ? = inconclusive; / = no result given. Most compounds without a hit are left out; they make up all but 1.5% or so of the library.
SMILES,Ins promoter up,Insulin prom inh,S1P4 ag,S1P3 antag,S1P4 antag,Hsp70 activator
CCCCCCN1C2=NCCN2c2ccccc21,-0.49,84*,0,/,0,0
COc1ccc(CNC(=O)Cn2ncn3c(cc4ccccc43)c2=O)cc1,-0.02,/,1,1,-9,/
Cc1ccccc1Cn1c(=O)n(Cc2ccco2)c(=O)c2ccccc21,-0.62,42,2,55*,0,0
Cc1ccc2[nH]c(-c3ccccc3)c(CN(C)C)c(=O)c2c1,4.2*,-17,0,/,-7,0
COc1ccc2cc3cc(C(=O)NCc4ccccn4)oc3nc2c1,3.3*,-22,1,-36,-1,0
CCOC(=O)c1nnn(-c2nonc2N)c1COc1cc(C)c(Cl)c(C)c1,0.06,-7,3,58*,1,0
N=c1sccn1CC(=O)NC(=O)NC1CCCC1,/,88*,-1,-1,-21,0
NS(=O)(=O)c1ccc(CNS(=O)(=O)c2cc(C(=O)O)ccc2Cl)cc1,0.19,6,0,5,-20,0
CCC(Sc1nc2c(cnn2-c2ccc(Cl)cc2)c(=O)[nH]1)C(=O)OC (stereo not given),1.7,80*,-1,1,-3,0
COc1ccc(NC(C)=O)cc1C,-0.29,71*,1,1,-7,0
CCN(CC)C(=O)CSc1nc2ncccc2[nH]1,0.96,35,0,-16,9,0
COc1ccc(-n2ncc3c(NCc4ccc5c(c4)OCO5)ncnc32)cc1,1.3,75*,-1,21,-5,0
Cn1cccc1/C=C1\SC(=Nc2ccccc2)NC1=O,0.1,/,-1,13,7,/
Cc1cc(NC(=S)N(Cc2ccc(Br)cc2)Cc2ccc(C(=O)O)cc2)ccc1Cl,3.8*,/,-2,-12,-4,0
CCn1c(SCC(=O)c2ccc(O)c(O)c2)nnc1-c1ccccc1OC,0.03,-45,-1,74*,8,0
CCOCCCNc1nc2ccccc2[nH]1,/,-31,-1,-33,-5,0
CC(NC(=O)c1ccc2c(c1)OCO2)C1CCCO1 (stereo not given),1,-3,2,-16,-10,0
Cc1cccc(-n2ncc3c(Nc4c(C)n(C)n(-c5ccccc5)c4=O)ncnc32)c1,0.42,100*,-2,/,5,0
CCOC(=O)COc1cccc2c(=O)n(CC(=O)NCCc3ccc(OC)c(OC)c3)ccc12,3.6*,20,1,-6,0,0
C=CCn1c(SCc2csc(C)n2)nc2sc3c(c2c1=O)CCCC3,1.4,71*,-2,/,13,0
c1ccc2c(c1)NC(c1ccncc1)n1c-2nc2ccccc21 (stereo not given),/,78*,0,/,1,0
Cc1cccc(OCCC(=O)NCC(c2ccco2)N2CCCCC2)c1 (stereo not given),/,-8,1,/,11,0
Nc1ccc2nc(SCC(=O)N3CCN(c4ccccc4)CC3)sc2c1,-1.2,/,1,5,-12,/
N#C/C(=C\C1=C(N2CCOCC2)C(=C\c2ccc(Cl)cc2)/CC1)C(=O)Nc1ccccc1F,3.3*,i,0,-11,-5,0
O=C(Nc1nc(-c2ccc3c(c2)OCCO3)cs1)C1CCCC1,-0.74,/,0,-6,-2,1
SMILES,Ins promoter up,Insulin prom inh,S1P4 ag,S1P3 antag,S1P4 antag,Hsp70 activator
COc1ccc(C)cc1NC(=O)CC(O)(C(F)(F)F)C(F)(F)F,-0.61,/,-1,/,11,0
CC12c3ccccc3C(c3ccccc31)C1C(=O)N(c3cccnc3)C(=O)C12 (stereo not given),/,23,-1,3,-9,0
CC1(NC(=O)CC[N+](C)(C)CCO)CS(=O)(=O)CC1S(=O)(=O)[O-] (stereo not given),-0.15,/,-2,-10,1,0
COc1ccc(/C=C2/N=C(SC)NC2=O)cc1OC,-0.26,/,0,-8,1,/
O=C(Nc1ccc(C(=O)O)cc1)/C(=C\c1ccc2c(c1)OCO2)NC(=O)c1ccccc1,0.08,80*,2,-4,-16,0
CCNc1ccc(C(=O)OCC(=O)c2cc(C)n(Cc3ccc4c(c3)OCO4)c2C)cc1[N+](=O)[O-],0.06,17,1,5,0,0
CCCc1nccn1S(=O)(=O)c1cc(OC)ccc1OC,-0.34,75*,0,/,-1,0
CCc1nnc(NC(=O)CSc2nnc(Cc3ccccc3)n2-c2ccccc2)s1,0.46,82*,-1,-8,-9,0
Cc1onc(-c2ccccc2)c1C(=O)Nc1ccc(S(=O)(=O)N2CCCC2)cc1,-1.4,78*,-1,-11,6,0
CCN(CC)CCn1c(=S)[nH]c2ccc(Cl)cc2c1=O,4*,/,0,/,6,0
Cc1sc2ncnc(OCC(=O)N3CC(=O)Nc4ccccc43)c2c1C,0.66,19,0,-15,-11,0
O=C(CCC1(C(=O)O)CCC(=O)NC1)NCc1ccccc1 (stereo not given),-0.33,/,0,-22,-10,0
COc1ccc(OC)c2[nH]c(=O)c(CCNC(=O)c3ccc(S(=O)(=O)N(C)C)cc3)cc12,-0.11,91*,0,-3,5,0
CCOCCCNCc1ccc(OCCC(C)C)c(OC)c1,-0.28,/,1,0,5,0
CCOC(=O)c1sc2nc(C)cc(C)c2c1N,0.75,77*,0,-10,3,0
O=C(NC(=O)c1ccc(F)cc1F)Nc1ccc(Cl)cc1,-0.82,/,0,7,14,/
O=C(CCS(=O)(=O)c1ccccc1)Nc1nc(-c2ccc(F)cc2)cs1,/,/,0,16,-15,/
CCS(=O)(=O)n1nc(-c2ccco2)nc1SC,0.4,10,1,/,-10,0
COC(=O)c1c(NC(=O)CN2CCC3(O)CCCCC3C2c2cc(OC)ccc2OC)sc(C)c1C (stereo not given),-0.23,64*,0,-28,-2,-1
CCOC(=O)c1c2n(c3ccc(O)cc13)CCCCC2,1.1,86*,1,-18,-4,0
Cc1ccc(NC(=O)C2CC(=O)n3c(nc4ccccc43)N2)cc1C (stereo not given),0.46,/,0,-6,-18,/
Cc1cccc2cc(C#N)c(SCC(=O)NCc3cccs3)nc12,0.23,-5,-2,-1,-6,0
Cc1oc2c(c1C(=O)Nc1cccc(C(=O)O)c1)CCCC2,/,66*,2,/,-4,0
O=C1OCC2=C1C(c1ccc(F)cc1)c1cc3c(cc1N2)OCCO3 (stereo not given),-0.39,-127,1,35*,-2,1
O=C(c1cc2cc([N+](=O)[O-])ccc2s1)N1CCOCC1,-0.02,-18,1,4,-25,0
SMILES,Ins promoter up,Insulin prom inh,S1P4 ag,S1P3 antag,S1P4 antag,Hsp70 activator
COc1ccccc1N1CCN(c2nnc(-c3ccc(F)cc3)c3ccccc23)CC1,-0.15,-70,-2,/,4,0
COc1cc(C2=NOC(C(=O)NC3CCCCC3)C2)cc(OC)c1OC (stereo not given),-0.37,/,2,96*,-13,0
CSCC[C@H](NC(=O)CCn1nnc2ccccc2c1=O)C(=O)O,0.12,-150,3,-5,-17,0
CCOC(=O)/C(C#N)=C/Nc1ccsc1C(C)=O,-0.35,/,1,-6,-3,/
COc1cccc2c(=O)n(CC(=O)Nc3cccc(F)c3)ccc12,3.4*,/,-2,-21,-5,0
COc1cc(OC)c(N(C)S(=O)(=O)c2cccc(C(=O)NC3=NCCS3)c2)cc1Cl,-0.54,/,1,-4,5,/

# Screening data from PubChem.
